An excerpt weighted towards active compounds, which were near 12% of everything screened.
FMDV antiviral: High Throughput Screening for Foot and Mouth Disease Virus Antivirals. FMDV antiviral cell-based qHTS. Potency, µM (titrated, usually from 57.9 µM), inactives show at the highest dose activity change, negative = inhibition, actives largely listed as inhibitors. 410,000 compounds, 1.2% hits; calls by dose curve; tested in HEK293T cells; further: read-out not given here; potency means the concentration at half of the fitted maximal effect; on the % scale 0 is the no-effect control and ±100 the full control effect; nearly all actives have a fitted effect of over 45% in size
Shiga toxin inh: A qHTS for Small Molecule Inhibitors of Shiga Toxin; Vero cells, Shiga toxin protein synthesis inhibition reporter; inhibition, % at 38.7 µM; 290,000 compounds, 9.2% hits; in the data active means inhibition mostly above about 28%, no sharp cut-off; inactive means mostly below about 43%; further: 0% is about no effect
Sm TGR inh: qHTS Assay for the Inhibitors of Schistosoma Mansoni Peroxiredoxins. Potency, µM (top dose mostly 114 µM), inactives show at the top dose activity change, negative = inhibition, actives largely listed as inhibitors. purified TGR, DTNB reduction, TNB absorbance 405 nm. 360,000 compounds, 3% hits. Schistosoma mansoni thioredoxin glutathione reductase (TGR), Q962Y6; active means well fitted inhibition curve with a large enough effect; inconclusive means small, poorly fitted or top-dose-only effect; inactive means no such curve, though single readings can be large or run the other way; further: potency means the concentration at half of the fitted maximal effect; on the % scale 0 is the no-effect control and ±100 the full control effect; nearly all actives have a fitted effect of over 60% in size
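TGR 20 nM + NADPH 100 uM (dispensed conc.), cpd preinc 15 min RT; start with NADPH (500 uM addition) then DTNB (15 mM addition). Kinetic TNB absorbance, 405 nm filter. Four-parameter Hill fit across titration.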
Cycloheximide cs: Cycloheximide Counterscreen for Small Molecule Inhibitors of Shiga Toxin | max response, % | cell reporter, cycloheximide protein synthesis inhibition counterscreen | 300,000 compounds, 12% hits | AID 2314, 2010; in the data active means max response mostly above about 13%, no sharp cut-off; inactive means mostly below about 14%; further: read at 38.3 µM for the half of the compounds with a filed dose; 0% is about no effect
Numbers without * were called inactive; ? = inconclusive; · = no result shown; + = active, no number; [ ] = another dose, or the depositor's remark.

SMILES | FMDV antiviral | Shiga toxin inh | Sm TGR inh | Cycloheximide cs
CN(C)c1ccc(N/C=C/C(=O)c2ccc(F)cc2)cc1 | -19% | 63* | 0% | 65*
Cn1nnnc1SCC(=O)Nc1ccc(Br)cc1Cl | 9% | 16 | 28µM* | 8
CN(c1ccc(C(=O)Nc2ccc3c(c2)OCO3)cc1)S(C)(=O)=O | 9% | 62* | 10% | 33*
COC(=O)COc1ccc2c(c1)O/C(=C\c1ccco1)C2=O | 32% | 38* | 18µM* | 29*
CC[C@H](C)[C@@H]1NC(=O)[C@H](Cc2ccc(O)cc2)NC(=O)[C@@H](N)CSSC[C@@H](C(=O)N2CCC[C@H]2C(=O)N[C@@H](CC(C)C)C(=O)NCC(N)=O)NC(=O)[C@H](CC(N)=O)NC(=O)[C@H](CCC(N)=O)NC1=O | · | 8 | · | -6
O=C(NN=C1CCCC1)c1n[nH]c2c1CCCC2 | -19% | 59* | · | 32*
COc1ccc(-c2cc(-c3ccc(F)cc3)nc3c2COc2ccc(F)cc2-3)cc1 | 1% | · | -5% | ·
Cc1cnc(NC(=O)C2COc3ccccc3O2)s1 (stereo not given) | -64% | 39 | 1% | 13
O=C(CN1C(=O)S/C(=C\c2ccccc2)C1=O)NC1CCS(=O)(=O)C1 (stereo not given) | 8% | 10 | -10% | 1
Cc1cccc(N2CCN(C(=O)c3cc4ccc5cccnc5c4[nH]3)CC2C)c1 (stereo not given) | -21% | · | -12% | ·
O=C(Nc1ccc(Br)cn1)c1cccc(-c2cc3ccccc3oc2=O)c1 | -34% | 49* | -7% | 41*
COc1ccc(CC(=O)Nc2cccc(-c3nnc(-c4ccco4)o3)c2)cc1 | ? | 13 | 21% | 6
CC(C)(C)C(=O)NC1CC(=O)N(c2ccc3c(c2)OCCO3)C1 (stereo not given) | -6% | · | -7% | ·
O=C(COc1ccc([N+](=O)[O-])cc1)Nc1nc(-c2ccccn2)cs1 | -11% | · | -9% | ·
O=C(Nc1c(-c2ccccc2)nc2ccccn12)c1ccc(Br)cc1 | 0% | · | -1% | ·
COc1ccc(-c2ccc3ccccc3n2)cc1OC | 39% | 133* | 2% | 46*
O=S(=O)(Nc1cccc(-c2ccc(N3CCCCCC3)nn2)c1)c1ccc(C(F)(F)F)cc1 | 32% | 41* | -16% | 31*
CCCSc1ncc(Cl)c(C(=O)N2CCN(c3cccc(Cl)c3)CC2)n1 | ? | · | -1% | ·
CCc1ccccc1-n1c(SCC(=O)Nc2ccc3c(c2)OCCO3)nc2[nH]ncc2c1=O | ? | 112* | 7% | 53*
CCc1ccc2oc(C(=O)N(Cc3cccc(Cl)c3)Cc3ccco3)c(C)c2c1 | -20% | · | 4% | ·
CCN(CC)S(=O)(=O)c1ccc(N=Nc2cc(C)cc(Br)c2O)cc1 | -2% | · | · | ·
Cc1ccc(-c2nnc3c4ccccc4c(-c4ccccc4)nn23)cc1 | -13% | · | 7% | ·
CC(C)C(=O)Nc1ccc(-c2nc3cccnc3o2)cc1 | -26% | + | -10% | 33*
O=C1CSc2ccccc2N1Cc1ccc(F)cc1 | 3% | 23 | -1% | 31*
Oc1ccc(-c2nc3ccccc3s2)c(O)c1 | 22% | 92* | 1% | 40*
SMILES | FMDV antiviral | Shiga toxin inh | Sm TGR inh | Cycloheximide cs
CCOc1ccc(CNC(=O)C2CCN(C(=O)N3CC(CC)Oc4ccccc43)CC2)cc1 (stereo not given) | 0% | · | 1% | ·
Cc1cc(C(=O)Nc2ccc(-n3c(C)nc4ccccc4c3=O)cc2)ccc1[N+](=O)[O-] | -18% | · | 6% | ·
CCc1c(C)nc(SCC(=O)Nc2ccc(Br)cc2)[nH]c1=O | -12% | -11 | 6% | -6
COc1ccc(NC(=O)c2ccc(C)cc2)cc1 | 21% | · | 6% | 38*
N=c1n(CCO)c2ccccc2n1Cc1ccccc1F | -3% | · | 1% | ·
CC(C)OC(=O)c1ccccc1C(=O)c1ccc(N)c([N+](=O)[O-])c1 | 1% | -7 | · | -3
O=C1C(C=NCCCN2CCCC2=O)=C(O)c2ccccc21 | 47% | 102* | 7% | 40*
C=CCn1c(NCc2ccc(OC)cc2O)nc2ccccc21 | 49% | 23* | -6% | 33*
O=C(NN=C1CCCC1)c1ccc([N+](=O)[O-])cc1 | -11% | 28 | 6% | 8
CCC(=O)Nc1ccc(OC)cc1OC | -6% | 14 | -3% | 1
Cc1ccc(CNC(=O)CN2NS(=O)(=O)c3ccccc3C2=O)cc1 | 6% | · | · | ·
CCOc1ccccc1/C=C\c1nc(O)c([N+](=O)[O-])c(=O)[nH]1 | -2% | -13 | -25% | -4
CN1C[C@H](CO)C=C2c3cccc4[nH]cc(c34)C[C@H]21 | 0% | 10 | 11µM* | 0
CCc1cccc(NC(=O)Cn2c(=O)n(CCCCCC(=O)NCc3ccc(F)cc3)c(=O)c3sccc32)c1 | ? | · | -9% | ·
Cc1ccsc1C(=O)OCC(=O)NCCC1=CCCCC1 | 12% | 35 | -6% | 22*
CCc1cc2c(=O)n(Cc3ccccc3)c(SC3CCOC3=O)nc2s1 (stereo not given) | 2% | 13 | -6% | -2
COc1cc(OC)cc(C(=O)NC(=S)Nc2ccc3[nH]c(=O)[nH]c3c2)c1 | -6% | 19 | -19% | -7
O=c1c(-c2ccccc2)nc2cnc(N3CCNCC3)nc2n1C1CC1 | -13% | · | · | ·
COc1ccc(N2C(=O)/C(=C/c3cccs3)C(=O)NC2=S)cc1 | 25µM* | -13 | 35µM* | -1
Cc1nc2ccccn2c1C(=O)NNC(=S)Nc1ccccc1 | 1% | -1 | 1% | 7
O=C(Cn1nc(-c2ccco2)ccc1=O)Nc1cc(Cl)ccc1Cl | -1% | 6 | 5.6µM* | -2
CCc1nn2c(=O)c(S(=O)(=O)Nc3ccc(OC)c(Cl)c3)c(C)nc2s1 | -9% | · | -9% | ·
O=C(O)c1ccc(N/N=C/c2cn(Cc3ccccc3F)c3ccccc23)cc1 | ? | 32 | -27% | 67*
Cc1cc(NC(=O)CSc2cn(CCNC(=O)c3ccc(Cl)cc3)c3ccccc23)no1 | ? | 13 | 10% | 38*
COc1ccc(Cn2c(O)c(/C=N/NC(=O)c3ccccc3O)c(=O)[nH]c2=O)cc1 | 0% | 20 | ? | 13*
SMILES | FMDV antiviral | Shiga toxin inh | Sm TGR inh | Cycloheximide cs
CCCC(=O)Nc1sc2c(c1C#N)CCCC2 | 20% | 74* | 5% | 33*
CC(C)Oc1ccc(CNC(=O)C2CCN(C(=O)N3CC(C)Oc4ccccc43)CC2)cc1 (stereo not given) | ? | · | -6% | ·
Cc1nc2ccccc2nc(C)c1=NO | 51% | 114* | 0% | 51*
CCOc1ccc(-c2cc(C(=O)NCc3ccc(OC)cc3)c3c(-c4ccc(F)cc4)[nH]nc3n2)cc1 | 5% | · | 7% | ·
Cc1ccccc1NC(=O)CCc1c(C)nn(-c2ccc(N3CCOCC3)nn2)c1C | -5% | 28 | 1% | 6
CCOc1ccc(C(=O)CCCC(=O)c2ccc(OCC)cc2)cc1 | 45% | · | 7% | 47*
COc1ccc(F)cc1-c1cc(C(=O)Nc2ccc(C)c(NS(C)(=O)=O)c2)[nH]n1 | 35µM* | · | · | ·

Screening results: PubChem BioAssay, National Center for Advancing Translational Sciences (NCATS)
